The campaign covered roughly 1,300 compounds. About 270 (21%) were called active. No rule for the calls is given here. These entries were drawn from the full list. Results with a measured potency or affinity are listed apart.
Assay: SK-MEL-5 parental cell viability loss, dose response, orthogonal assay for MITF inhibitor project, CellTiter-Glo, cherry-picked, set 3 (AID 493240)
Conditions: SK-MEL-5 viability, ATP luminescence (CellTiter-Glo), 24 h; series mostly up to 35 µM

Q: With Cc1ccc(SCCSc2ncccn2)cc1 as the compound, how does the outcome read?
A: inactive

Q: With O=C(O)C1CCN(C(=O)OCc2ccccc2)CC1 as the compound, how does the outcome read?
A: inactive

Q: For COc1cc(C2C(C#N)=C(N)Oc3cc(N(C)C)ccc32)cc2c1OCO2 (stereo not given), which outcome is on record?
A: inactive

Q: For O=C(O)c1cc2ccccc2c(N=Nc2cccnc2)c1O, which outcome is on record?
A: inactive

Q: Which outcome does the source give for Cc1cc(C)c2c(N)c3cccc(C)c3nc2n1 here?
A: inactive

Q: With OCCNc1c2ccccc2nc2ccccc12 as the compound, how does the outcome read?
A: inactive

Q: Which outcome does the source give for CC(=O)Nc1ccc(-c2nc3ccccc3o2)cc1 here?
A: inactive

Q: For Cc1nn2c(N)c(-c3ccccc3)cnc2c1-c1ccccc1, which outcome is on record?
A: inactive

Q: For COc1ccc(-c2nc(-c3ccncc3)no2)cc1OC, which outcome is on record?
A: inactive

Q: For C=Cc1ncc(OC)c2c1[nH]c1ccccc12, which outcome is on record?
A: inactive

Q: With Cc1ccc(NC(=O)CN(C)C(=O)Cn2ncc(Cl)c(Cl)c2=O)cc1 as the compound, how does the outcome read?
A: inactive

Q: Which outcome does the source give for O=C(/C=C/NNC(=O)c1ccccc1)c1ccc([N+](=O)[O-])cc1 here?
A: inactive

Q: With COc1ccc(/C=C/c2cc(C(F)(F)F)on2)cc1 as the compound, how does the outcome read?
A: inactive

Q: For O=[N+]([O-])c1ccc(-n2nnnc2-c2ccccc2)c([N+](=O)[O-])c1, which outcome is on record?
A: inactive

Q: For O=C(N/N=C/c1ccc([N+](=O)[O-])o1)c1cc2ccccc2o1, which outcome is on record?
A: inactive

Q: Which outcome does the source give for Cc1ccc(OCC(=O)N/N=C/c2ccc([N+](=O)[O-])o2)cc1 here?
A: inactive

Q: With CCN(CC)S(=O)(=O)c1cccc(C(=O)N/N=C/c2ccc([N+](=O)[O-])o2)c1 as the compound, how does the outcome read?
A: inactive

Q: With Cc1cc(C)cc(OCC(=O)N/N=C/c2ccc([N+](=O)[O-])o2)c1 as the compound, how does the outcome read?
A: inactive

Q: For Cc1cc(C(=O)N/N=C/c2ccc([N+](=O)[O-])o2)c(C)o1, which outcome is on record?
A: inactive

Q: For O=C(CNc1cccc([N+](=O)[O-])c1)N/N=C/c1ccc([N+](=O)[O-])o1, which outcome is on record?
A: inactive

Q: For O=C(CNc1ccc2ccccc2c1)N/N=C/c1ccc([N+](=O)[O-])o1, which outcome is on record?
A: inactive

Q: Which outcome does the source give for Cc1ccccc1OCC(=O)N/N=C/c1ccc([N+](=O)[O-])o1 here?
A: inactive

Q: Which outcome does the source give for O=c1c2ccccc2cnn1CCOc1ccccc1 here?
A: inactive

Q: Which outcome does the source give for CC(C)c1nnc(NC(=O)CCC2CCCCC2)s1 here?
A: inactive

Q: With c1cc(CSc2nnc(-c3ccc4c(c3)OCO4)o2)ccn1 as the compound, how does the outcome read?
A: inactive

Q: Which outcome does the source give for COCCNC(=O)/C(C#N)=C/c1cccc(/C=C(\C#N)C(=O)NCCOC)c1 here?
A: inactive

Q: Which outcome does the source give for Cc1ccc(C2=NN(C(=O)CCl)C(c3cccs3)C2)o1 (stereo not given) here?
A: inactive

Q: Which outcome does the source give for Cc1ccc([N+](=O)[O-])cc1N1C(=O)CS/C1=N\NC(=O)c1cccnc1 here?
A: inactive

Q: Which outcome does the source give for CC(=O)COc1ccc2cc(-c3ccccc3)c(=O)oc2c1 here?
A: inactive

Q: For O=[N+]([O-])c1ccccc1OCCOc1ccccc1[N+](=O)[O-], which outcome is on record?
A: inactive

Q: With CCOC(=O)C1(Cc2ccccc2)CCCN(CCCn2cccn2)C1 (stereo not given) as the compound, how does the outcome read?
A: inactive

Q: Which outcome does the source give for CN(Cc1ccccc1)C1=CC(=[N+]2CCCCC2)CC(C)(C)C1 here?
A: inactive

Q: With O=C(NCCNc1ccccc1[N+](=O)[O-])c1cc(F)c(F)cc1Cl as the compound, how does the outcome read?
A: inactive

Q: Which outcome does the source give for N#CC(C#N)=C1C=CC=CN1/C(=C\c1ccco1)C(=O)c1ccc(Br)cc1 here?
A: inactive

Q: For CC(C)N1C(=O)S/C(=C\c2ccc(-c3ccc(Cl)c(C(=O)O)c3)o2)C1=O, which outcome is on record?
A: inactive

Q: For Cc1cn(CCC(=O)Nc2ccccc2N2CCOCC2)c2ccccc12, which outcome is on record?
A: inactive

Q: With Fc1ccccc1-c1nc(-c2ccncc2)no1 as the compound, how does the outcome read?
A: inactive

Q: For Clc1cccc(-c2nc(-c3ccccn3)no2)c1, which outcome is on record?
A: inactive

Q: For C/C(=N/NC(=O)C(O)(c1ccccc1)c1ccccc1)c1ccc([N+](=O)[O-])o1, which outcome is on record?
A: inactive

Q: Which outcome does the source give for O=C(Nc1ccc2nc3n(c(=O)c2c1)CCCC3)c1cc([N+](=O)[O-])ccc1F here?
A: inactive

Q: With CCN(CC(=O)Nc1ccc2c(c1)OCCO2)C(=O)c1ccc([N+](=O)[O-])s1 as the compound, how does the outcome read?
A: inactive

Q: For O=C(c1ccc([N+](=O)[O-])s1)N1CCN(c2ccccn2)CC1, which outcome is on record?
A: inactive

Q: Which outcome does the source give for Cc1c(C#N)c(NC(=O)CCl)n(Cc2cccs2)c1C here?
A: inactive

Q: Which outcome does the source give for O=C(/C=C/c1ccc2c(c1)OCO2)N1CCCCC1 here?
A: inactive

Q: With Cc1ccccc1NCc1nc2ccccc2n1C as the compound, how does the outcome read?
A: inactive

Q: For Cc1ccc(C(=O)N/C(=C\c2ccc(-c3ccccc3[N+](=O)[O-])o2)C(=O)NCCN(C)C)cc1, which outcome is on record?
A: inactive

Q: For O=C(NC(=S)NCc1ccccc1)c1ccccc1, which outcome is on record?
A: inactive

Q: Which outcome does the source give for O=C(NCC1CCCO1)c1cc(-c2ccc(Cl)cc2Cl)on1 (stereo not given) here?
A: inactive

Q: Which outcome does the source give for CCOc1ccc2cc(C#N)c(SCC(=O)OC)nc2c1 here?
A: inactive

Q: Which outcome does the source give for Cc1ccc2nc(-c3ccncc3)[nH]c2c1 here?
A: inactive

Q: With Cn1nnnc1Sc1ncnc2scc(-c3cccc(F)c3)c12 as the compound, how does the outcome read?
A: inactive

Q: For CN(C)c1ccc(-n2cccc2/C=C/[N+](=O)[O-])cc1, which outcome is on record?
A: inactive

Q: With Cc1ccc(/C=c2/sc3n(c2=O)CCCN=3)o1 as the compound, how does the outcome read?
A: inactive

Q: With Cc1ccc(C(=O)NC2=NCCS2)cc1Cl as the compound, how does the outcome read?
A: inactive

Q: Which outcome does the source give for Nc1nnc(/C=C/c2ccccc2Cl)s1 here?
A: inactive

Q: Which outcome does the source give for CC1CCN(Cc2nc(-c3ccc(Cl)cc3)no2)CC1 here?
A: inactive

Q: For CCOC(=O)N1CCC(NC(=O)C2CCCN(Cc3nc(-c4cccc(C)c4)oc3C)C2)CC1 (stereo not given), which outcome is on record?
A: inactive

Q: With COc1cc(CN2CCC(C(=O)NCCC(C)C)CC2)ccc1OCc1ccccc1 as the compound, how does the outcome read?
A: inactive

Q: For CC(C)c1ccc(C(=O)Nc2cccnc2)cc1, which outcome is on record?
A: inactive

Q: Which outcome does the source give for Cc1cccc(NC(=O)c2cnn(-c3ccccc3)c2C)c1C here?
A: inactive

Q: With CCOc1ccccc1NC(=O)C1C2CCC(O2)C1C(=O)O (stereo not given) as the compound, how does the outcome read?
A: inactive

Q: For N#Cc1c(NC(=O)CSc2ncn[nH]2)sc2c1CCCCC2, which outcome is on record?
A: inactive

Q: With COC(=O)c1ccc(COc2ccc(C)cc2[N+](=O)[O-])o1 as the compound, how does the outcome read?
A: inactive

Q: Which outcome does the source give for Cc1ccc(NC(=O)c2cc(N3C(=O)C=CC3=O)ccc2N2CCOCC2)cc1Cl here?
A: inactive

Q: Which outcome does the source give for CCOC(=O)c1ccc(NC(=O)CC2SCCNC2=O)cc1 (stereo not given) here?
A: inactive

Q: For CCCOc1ccc(C(=O)Nc2ccc3c(c2)OCCO3)cc1, which outcome is on record?
A: inactive

Q: With Cc1ccc(NC(=O)c2ccc(OCC3CCCO3)cc2)c(C)c1 (stereo not given) as the compound, how does the outcome read?
A: inactive

Q: For O=C(Nc1ccc(N2CCOCC2)cc1)c1cnsn1, which outcome is on record?
A: inactive

Q: Which outcome does the source give for Cc1ccc(NC(=O)c2ccc([N+](=O)[O-])o2)cc1S(=O)(=O)N1CCOCC1 here?
A: inactive

Q: With CCOC(=O)c1ccc(NC(=O)c2ccnn2C)cc1 as the compound, how does the outcome read?
A: inactive

Q: With O=C(Nc1ccccc1N1CCOCC1)c1ccc([N+](=O)[O-])s1 as the compound, how does the outcome read?
A: inactive

Q: With C=CCC(Nc1ccccc1)C12C=CC(O1)C(C(=O)OC)=C2C(=O)OC (stereo not given) as the compound, how does the outcome read?
A: inactive

Q: With Cc1ccc(N2C(=O)c3ccc(N)cc3C2=O)cc1C as the compound, how does the outcome read?
A: inactive

Q: For S=c1[nH]nc(-c2ccco2)n1/N=C/C(Cl)=C/c1ccccc1, which outcome is on record?
A: inactive

Q: Which outcome does the source give for CCCCC1C(=O)N(c2ccccc2)N(c2ccc(O)cc2)C1=O (stereo not given) here?
A: inactive

Q: With CCOC(=O)CSc1nc2cc(OCC)ccc2cc1C#N as the compound, how does the outcome read?
A: inactive

Q: With Brc1ccc(-c2cn3cccnc3n2)cc1 as the compound, how does the outcome read?
A: inactive

Q: With O=C(NCc1ccco1)c1nc2c(nnn2Cc2ccccc2Cl)c(=O)[nH]1 as the compound, how does the outcome read?
A: inactive

Q: With CC(NC(=O)c1ccc([N+](=O)[O-])o1)C12CC3CC(CC(C3)C1)C2 (stereo not given) as the compound, how does the outcome read?
A: inactive

Q: For C=C1C(=O)O[C@@H]2[C@H]1[C@@H](OC(=O)/C(C)=C/C)C/C(C)=C\C(=O)/C=C(\C)[C@@H]2O, which outcome is on record?
A: inactive

Q: With CCN(CCO)c1ccc(N=Nc2cc(C)[nH]n2)cc1 as the compound, how does the outcome read?
A: inactive

Q: With CN(C)c1ccc(/C=C2\SC(=O)N(CCc3nnc(N)s3)C2=O)cc1 as the compound, how does the outcome read?
A: inactive

Q: Which outcome does the source give for COc1ccc(-c2nc(-c3ccccc3OC)no2)cc1OC here?
A: inactive

Q: With Cc1cc(Br)ccc1NC(=O)CNC(=O)Cn1ncc(Cl)c(Cl)c1=O as the compound, how does the outcome read?
A: inactive

Q: Which outcome does the source give for O=C(Cn1ncc(Cl)c(Cl)c1=O)NCC1CCCCC1 here?
A: inactive

Q: With CC(C)(C)C(=O)Cn1ncc(Cl)c(Cl)c1=O as the compound, how does the outcome read?
A: inactive

Q: For O=C(Cn1ncc(Cl)c(Cl)c1=O)N1CCN(Cc2ccccc2)CC1, which outcome is on record?
A: inactive

Q: For O=C1CN(C(=O)Cn2ncc(Cl)c(Cl)c2=O)c2ccccc2N1, which outcome is on record?
A: inactive

Q: For Cc1ccc(NC(=O)Cn2ncc(Cl)c(Cl)c2=O)cc1S(=O)(=O)N1CCCCC1, which outcome is on record?
A: inactive

Q: For Cc1ccc(CC(=O)Nc2ccc(Cl)cn2)cc1, which outcome is on record?
A: inactive

Q: Which outcome does the source give for C1CCC(C(CC2CCCCN2)C2CCCCC2)CC1 (stereo not given) here?
A: inactive

Q: Which outcome does the source give for OCc1ccc(N=Nc2ccccc2)cc1 here?
A: inactive

Q: Which outcome does the source give for COc1cc(-c2nnc(-c3ccco3)o2)ccc1OCc1ccccc1 here?
A: inactive

Q: With Cc1ccc2nc(C)cc(Nc3ccc([N+](=O)[O-])cc3)c2c1 as the compound, how does the outcome read?
A: inactive

Q: Which outcome does the source give for CCOc1cccc(C(=O)NC2=NCCS2)c1 here?
A: inactive

Q: Which outcome does the source give for COc1ccc(C)cc1Nc1nc(N)c2cc(OC)c(OC)cc2n1 here?
A: inactive

Q: Which outcome does the source give for O=C(O)c1cc(N/N=C/C(Cl)=C/c2ccccc2)ccc1Cl here?
A: inactive

Q: With Cc1ccc(C(=O)Nc2nc3ccc(Cl)cc3s2)o1 as the compound, how does the outcome read?
A: inactive

Q: With Cc1ccc(-c2n[nH]c(=O)c3ccccc23)cc1S(=O)(=O)NCC1CCCO1 (stereo not given) as the compound, how does the outcome read?
A: inactive

Q: For O=C(Nc1ccc2nn(-c3ccccc3)nc2c1)c1ccco1, which outcome is on record?
A: inactive

Q: Which outcome does the source give for CCOc1ccc(-c2nnc(-c3cccs3)o2)cc1OCC here?
A: inactive

Q: For Cn1cc(C(=O)N/N=C/c2c(O)ccc3ccccc23)ccc1=O, which outcome is on record?
A: inactive

Q: Which outcome does the source give for C/C(=N/Nc1nc(C)c(C)s1)c1cccc([N+](=O)[O-])c1 here?
A: inactive

Q: Which outcome does the source give for O=[N+]([O-])c1cc(Cl)cc(/C=N\Nc2ccccn2)c1O here?
A: inactive

Q: For CCCOc1ccc(-c2c(=O)n(O)c3ccccc3[n+]2[O-])cc1, which outcome is on record?
A: inactive

Q: For Cc1ccc2oc(=O)n(CCCOc3ccccc3)c2c1, which outcome is on record?
A: inactive

Q: Which outcome does the source give for CCOc1ccc(-c2noc(CCC(=O)O)n2)cc1 here?
A: inactive

Q: For COc1cccc(C(=O)N/N=C(/c2ccccc2)c2ccccn2)c1, which outcome is on record?
A: inactive

Q: With CS(=O)(=O)c1ncc(Cl)c(C(=O)Nc2ccc(N3CCOCC3)cc2)n1 as the compound, how does the outcome read?
A: inactive

Q: For O=C(Nc1ccc(F)cc1)c1nc(S(=O)(=O)Cc2ccccc2)ncc1Cl, which outcome is on record?
A: inactive

Q: For CC(=O)Nc1ccc(NC(=O)c2nc(S(=O)(=O)Cc3ccccc3)ncc2Cl)cc1, which outcome is on record?
A: inactive

Q: For O=C(Nc1ccc2ncccc2c1)c1ccccc1Br, which outcome is on record?
A: inactive

Q: For COc1ccc(/C=N/N=C2/SCC(=O)N2Cc2ccccc2)cc1, which outcome is on record?
A: inactive

Q: With Cc1ccc(C)c(S(=O)(=O)N2CCN(Cc3ccc(O)c4ncccc34)CC2)c1 as the compound, how does the outcome read?
A: inactive

Q: With CC1CCCC(NC(=O)NC(=O)CCl)C1C (stereo not given) as the compound, how does the outcome read?
A: inactive
